# Source: PubChem BioAssay (NCATS)
# Values joined by “and” are separate entries in the source; they are usually repeats but may differ in a detail not shown here. Identical values can stand only once. A number with no mark means an inactive call. Records with an inconclusive call do not appear. This is one part of the list. Active and inactive are the calls of the source. Unless noted, calls follow the shape of the dose curve; as a rule, active = well fitted curve in the direction sought with a large enough effect; inconclusive = small, poorly fitted or top-dose-only effect, or another doubt; inactive = no such curve, though single readings can be large; an effect the other way counts as inactive or inconclusive.
# Key:
# [1] = target: Tyrosine-protein kinase Yes (Homo sapiens) (UniProt P07947); assay: qHTS for small molecule inhibitors of Yes1 kinase: Primary Screen (AID 686947); settings: Yes1 kinase biochemical qHTS inhibition; also: potency is read from the fitted curve at half-maximal effect; nearly all actives have a fitted effect of over 60% in size
# How it was run: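 ADP-Glo luminescence readout; final 4 nM Yes1, 0.1 mM ATP, 0.3 mg/mL poly(E4Y), Tris pH 7.5, MgCl2, DTT, Brij-35. 20 min compound preincubation, 60 min reaction at RT. Normalized to DMSO wells with and without enzyme.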
# [2] = qHTS for small molecule inhibitors of Yes1 kinase: Counter Assay (AID 686950);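 also: no kinase present so only ADP-Glo detection of a fixed ADP amount is tested; luminescence from ADP-Glo reporting ADP in a fixed ATP and ADP mixture; series mostly up to about 77 µM; 0% = DMSO wells with ATP plus ADP and -100% = ATP-only wells without ADP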
# How it was run: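 Enzyme-free ADP-Glo interference check: compounds were preincubated 20 min in buffer, then an ATP/ADP mix (0.08 mM ATP, 0.02 mM ADP final) was added for 60 min at room temperature before two-step ADP-Glo luminescence detection.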
# [3] = qHTS assay for small molecule agonists of the antioxidant response element (ARE) signaling pathway (AID 651741; active = well fitted activation curve with a large enough effect in the signal ratio; the % refers to the signal ratio; also: potency is read from the fitted curve at half-maximal effect; as to activation: % of control where 0% means no effect)
# How it was run: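 ARE-bla HepG2 cells (beta-lactamase reporter under ARE control) were plated at 2,000 cells/well, preincubated 5 h at 37 C/5% CO2, then treated with DMSO-dissolved compounds for 16 h at 37 C; LiveBLAzer B/G FRET substrate added, fluorescence read after 2 h at room temperature.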
# [4] = qHTS assay for environmental chemicals that activate the Aryl hydrocarbon Receptor (AhR) signaling pathway (AID 651777); settings: 1A2-DRE human hepatoma cells, luciferase, 24 h; activation: hits give high values; also: nearly all actives have a fitted effect of over 15% in size; also: potency is read from the fitted curve at half-maximal effect; as to activation: % of control where 0% means no effect
# How it was run: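 Reporter gene assay: hepatoma cells with DRE/CYP1A2-luciferase, 24 hr compound incubation at 37 C, 5% CO2, luminescence after One-Glo (30 min, RT).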
# [5] = target: Peroxisome proliferator-activated receptor alpha (Homo sapiens) (UniProt Q07869); assay: qHTS assay for small molecule agonists of the peroxisome proliferator-activated receptor alpha (PPARalpha) signaling pathway (AID 651778); settings: PathHunter PPARalpha complementation, chemiluminescence, 6 h; max response: hits give high values; also: % of control where 0% means no effect
# How it was run: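 Cells plated at 2,000/well and held overnight at 37 C, 5% CO2, then compound added by pin tool for 6 hr; after PathHunter detection reagent and 60 min at room temperature, chemiluminescence from enzyme complementation was read.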
# [6] = qHTS assay for small molecule agonists of the antioxidant response element (ARE) signaling pathway measured by Nrf2-dependant transcriptional activity - cell viability counter screen (AID 720653; active = well fitted curve in the direction sought with a large enough effect in the repeat runs; an effect the other way counts as inactive or inconclusive; also: potency is read from the fitted curve at half-maximal effect); settings: ARE-bla HepG2 viability, CellTiter-Glo ATP luminescence, 16 h; max response: hits give low values
# How it was run: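 ARE-bla HepG2 cells (2,000/well) rested 5 hrs at 37C/5% CO2, then exposed to compounds in DMSO for 16 hrs. Viability was read in the same wells as intracellular ATP by luminescence, 30 min at room temperature after reagent addition.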
# [7] = qHTS assay for cell viability of HEK293 cells (AID 743288); settings: ATP luminescence (CellTiter-Glo), 18 h; max response: hits give low values; also: potency is read from the fitted curve at half-maximal effect; nearly all actives have a fitted effect of over 50% in size
# How it was run: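 Luminescent ATP quantitation served as the viability read-out. Cells (parental HEK293, 2,000/well) received compounds after at least 5 h at 37 C and were exposed for 18 h before a 30 min room-temperature reagent step.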
# [8] = qHTS assay for cell viability of the p53RE-bla HCT-116 cell line (AID 743292); also: potency is read from the fitted curve at half-maximal effect; nearly all actives have a fitted effect of over 55% in size
# How it was run: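 ATP-based luminescence, 16 h compound exposure at 37 C, p53RE-bla HCT-116 cells at 4,000/well.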
# [9] = qHTS assay for small molecule activators of the human pregnane X receptor (PXR) signaling pathway (AID 720659; call rule not given here; also: 0% is about no effect)
# [10] = qHTS Assay for Identifying Gametocytocidal Compounds (AID 743244); also: potency is read from the fitted curve at half-maximal effect;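 as to max response: % is scaled to controls: 0 for no effect and ±100 for the full control effect; actives lower the fluorescent signal which means gametocytes are killed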; settings: P. falciparum 3D7 stage III-V gametocytes, alamarBlue, 72 h; max response: hits give low values
# How it was run: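 Late gametocytes (III–V), P. falciparum 3D7; 72 h drug, then 24 h alamarBlue; resazurin reduction read by fluorescence.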
# [11] = target: Cytochrome P450 3A4 (Homo sapiens) (UniProt P08684); assay: qHTS Assay for Activators of Cytochrome P450 3A4 (AID 885); also: nearly all actives have a fitted effect of over 65% in size
# How it was run: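 Human CYP3A4 (20 nM) with Luciferin-PPXE at 25 uM (its KM) in 200 mM KPO4; 10 min compound preincubation, then NADPH regeneration and 60 min reaction at RT. Luciferin read by luminescence; normalized to 57 uM ketoconazole full inhibition.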
# [12] = target: Guanine nucleotide-binding protein G(i) subunit alpha-1 (Homo sapiens) (UniProt P63096); assay: qHTS Assay for Inhibitors of RGS12 GoLoco Motif Activity (Green Fluorophore) (AID 879);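 also: 0% = labeled peptide with Gαi1 and full inhibition = labeled peptide alone without protein; negative values mean loss of peptide binding seen as reduced polarization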
# How it was run: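 Fluorescence polarization assay: 50 nM Gαi1 with 10 nM FITC-labeled RGS12 GoLoco peptide in 10 mM Tris pH 7.5, 150 mM NaCl, 0.1 mM GDP, 0.05% NP40, 10 min at room temperature with compound.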
# [13] = target: Cytochrome P450 3A4 (Homo sapiens) (UniProt P08684); assay: qHTS Assay for Inhibitors and Substrates of Cytochrome P450 3A4 (AID 884); also: potency is read from the fitted curve at half-maximal effect; nearly all actives have a fitted effect of over 50% in size
# How it was run: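 20 nM human CYP3A4 with 25 uM Luciferin-PPXE (at KM) in 200 mM KPO4, preincubated 10 min with compound; NADPH regeneration started a 60 min RT reaction. Luciferin detected by luminescence, normalized to 57 uM ketoconazole as full inhibition.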
# [14] = target: Alpha-galactosidase (Coffea arabica) (UniProt Q42656); assay: Counterscreen for Glucocerebrosidase Inhibitors: qHTS Assay for Coffee Bean alpha-Galactosidase at pH 4.5 (AID 957);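 also: series mostly up to about 77 µM; plate controls were enzyme alone for no effect and no enzyme for full effect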
# How it was run: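 Green coffee bean enzyme (2 nM final) was incubated with compounds (0.7 nM to 77 uM) and 4-methylumbelliferyl alpha-D-galactopyranoside (80 uM final) in 50 mM citric acid, 0.005% Tween-20, pH 4.5, 20 min at room temperature; AC50 from Hill fits.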
# [15] = target: Alpha-galactosidase (Coffea arabica) (UniProt Q42656); assay: Counterscreen for Glucocerebrosidase Inhibitors: qHTS Assay for Coffee Bean alpha-Galactosidase at pH 5.9 (AID 998);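 also: plate controls were uninhibited enzyme for no effect and no-enzyme basal signal for full effect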
# How it was run: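 Green coffee bean enzyme (2 nM final) was incubated with compounds (0.7 nM–77 uM) and 4-methylumbelliferyl alpha-D-galactopyranoside (80 uM) in citrate buffer pH 5.9, 20 min at room temperature. High-pH stop; fluorescence 365/440 nm; AC50 from Hill fits.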
# [16] = target: Cytochrome P450 2C9 (Homo sapiens) (UniProt P11712); assay: qHTS Assay for Inhibitors and Substrates of Cytochrome P450 2C9 (AID 883); also: potency is read from the fitted curve at half-maximal effect; nearly all actives have a fitted effect of over 60% in size
# How it was run: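 Human CYP2C9 (10nM) hydroxylated Luciferin-H (100uM, at its KM) to luciferin in 25mM KPO4. Compound was preincubated 10 min at 37C, then NADPH regeneration started a 60 min reaction at 37C. Luminescence was read after detection reagent, normalized to 57uM sulphaphenazole.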
# [17] = target: Cytochrome P450 2D6 (Homo sapiens) (UniProt P10635); assay: qHTS Assay for Inhibitors and Substrates of Cytochrome P450 2D6 (AID 891); also: potency is read from the fitted curve at half-maximal effect; nearly all actives have a fitted effect of over 60% in size
# How it was run: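 Human CYP2D6 (5 nM) with 30 uM Luciferin-ME EGE (at Km) in 100 mM KPO4, compound preincubated 10 min, then NADPH regeneration system for 60 min at room temperature. Luciferin read by luminescence; normalized to 1.43 uM quinidine.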
# [18] = target: Cytochrome P450 2C19 (Homo sapiens) (UniProt P33261); assay: qHTS Assay for Inhibitors and Substrates of Cytochrome P450 2C19 (AID 899); also: potency is read from the fitted curve at half-maximal effect; nearly all actives have a fitted effect of over 60% in size
# How it was run: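 Human CYP2C19 (5nM) with Luciferin-H EGE at 10uM (its KM) in 50mM KPO4 was preincubated with compound for 10 min at 37C. NADPH regeneration started a 60 min 37C reaction. Luciferin was read by luminescence, normalized to 57uM ketoconazole.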
# [19] = target: Bifunctional 3'-5' exonuclease/ATP-dependent helicase WRN (Homo sapiens) (UniProt Q14191); assay: qHTS for Inhibitors of WRN Helicase: Confirmatory Assay for Cherry-picked Compounds. (AID 720497); also: series mostly up to about 57 µM; nearly all actives have a fitted effect of over 65% in size
# How it was run: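 Compound and 20 nM WRN incubated 15 min, RT. Forked duplex (100 nM) plus ATP (2 mM) added. Fluorescence monitored kinetically and normalized to controls.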
# [20] = qHTS for Inhibitors of WRN Helicase: Thiazole Orange DNA Binding Counterscreen (AID 720499)
# How it was run: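 Thiazole orange displacement from unlabeled DNA (50 nM DNA, 100 nM dye) was monitored by fluorescence, ex 480/em 530 nm, following 15 min room-temperature incubation with pintool-dispensed compounds.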
# [21] = target: RecQ-like DNA helicase BLM (Homo sapiens) (UniProt P54132); assay: qHTS for Inhibitors of WRN Helicase: BLM Helicase Counterscreen for WRN Inhibitors (AID 720503)
# How it was run: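 BLM at 1 nM was preincubated with compound for 15 min at room temperature in 25 mM Tris-HCl pH 8.0, 50 mM NaCl, 2 mM MgCl2, 1 mM DTT and 0.01% Tween-20. Unwinding was started with 100 nM DNA and 2 mM ATP (final). Fluorescence (ex 525/em 598 nm) was read twice, 15 min apart, and normalized to enzyme-free and DMSO controls.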
# Cytochrome P450 3A4 (Homo sapiens), sequence (P08684 whole entry, looked up): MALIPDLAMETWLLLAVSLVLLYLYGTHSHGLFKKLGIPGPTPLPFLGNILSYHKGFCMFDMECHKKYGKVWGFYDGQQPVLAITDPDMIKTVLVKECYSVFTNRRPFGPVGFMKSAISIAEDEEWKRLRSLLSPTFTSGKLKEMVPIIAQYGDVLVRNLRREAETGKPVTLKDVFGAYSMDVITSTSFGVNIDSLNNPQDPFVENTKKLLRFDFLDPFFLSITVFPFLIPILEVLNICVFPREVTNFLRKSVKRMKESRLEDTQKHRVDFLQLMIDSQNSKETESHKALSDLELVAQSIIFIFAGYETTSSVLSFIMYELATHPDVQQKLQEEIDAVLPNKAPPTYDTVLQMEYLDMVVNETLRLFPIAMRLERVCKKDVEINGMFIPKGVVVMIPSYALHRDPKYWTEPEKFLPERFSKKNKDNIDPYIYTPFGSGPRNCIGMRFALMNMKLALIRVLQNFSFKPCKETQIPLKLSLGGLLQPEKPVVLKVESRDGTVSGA
# Alpha-galactosidase (Coffea arabica), sequence (Q42656 whole entry, looked up): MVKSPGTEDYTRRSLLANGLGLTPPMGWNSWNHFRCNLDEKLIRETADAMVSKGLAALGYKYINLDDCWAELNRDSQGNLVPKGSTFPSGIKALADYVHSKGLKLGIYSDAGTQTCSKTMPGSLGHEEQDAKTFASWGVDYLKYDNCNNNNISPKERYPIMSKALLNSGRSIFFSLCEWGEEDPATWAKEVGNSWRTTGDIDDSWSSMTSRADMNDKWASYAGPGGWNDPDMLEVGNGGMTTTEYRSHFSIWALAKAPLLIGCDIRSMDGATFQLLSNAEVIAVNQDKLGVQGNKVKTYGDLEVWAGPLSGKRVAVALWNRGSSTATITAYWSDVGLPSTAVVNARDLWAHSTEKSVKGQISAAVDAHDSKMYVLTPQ
# Cytochrome P450 2C19 (Homo sapiens), sequence (P33261 whole entry, looked up): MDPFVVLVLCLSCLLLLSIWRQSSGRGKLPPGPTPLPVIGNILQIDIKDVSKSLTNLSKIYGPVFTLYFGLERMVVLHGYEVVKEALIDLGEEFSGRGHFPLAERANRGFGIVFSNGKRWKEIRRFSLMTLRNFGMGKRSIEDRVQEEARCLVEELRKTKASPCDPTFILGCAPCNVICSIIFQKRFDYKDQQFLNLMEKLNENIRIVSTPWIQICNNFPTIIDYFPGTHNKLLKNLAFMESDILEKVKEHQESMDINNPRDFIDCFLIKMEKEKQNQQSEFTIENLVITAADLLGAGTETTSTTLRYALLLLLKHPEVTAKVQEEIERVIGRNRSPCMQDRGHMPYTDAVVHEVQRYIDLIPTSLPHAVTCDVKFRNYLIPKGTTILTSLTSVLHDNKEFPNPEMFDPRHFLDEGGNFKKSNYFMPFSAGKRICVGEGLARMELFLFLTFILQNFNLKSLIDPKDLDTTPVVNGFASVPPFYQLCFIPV
# Guanine nucleotide-binding protein G(i) subunit alpha-1 (Homo sapiens), sequence (P63096 whole entry, looked up): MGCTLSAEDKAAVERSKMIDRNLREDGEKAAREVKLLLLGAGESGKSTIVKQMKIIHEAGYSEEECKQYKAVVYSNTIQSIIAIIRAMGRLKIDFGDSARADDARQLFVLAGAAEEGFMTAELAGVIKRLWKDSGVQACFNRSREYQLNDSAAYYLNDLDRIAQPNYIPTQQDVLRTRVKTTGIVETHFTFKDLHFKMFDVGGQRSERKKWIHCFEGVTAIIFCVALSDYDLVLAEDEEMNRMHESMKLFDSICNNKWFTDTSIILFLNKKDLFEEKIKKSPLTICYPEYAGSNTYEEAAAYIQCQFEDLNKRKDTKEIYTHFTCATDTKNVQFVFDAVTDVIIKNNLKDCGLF
# Cytochrome P450 2D6 (Homo sapiens), sequence (P10635 whole entry, looked up): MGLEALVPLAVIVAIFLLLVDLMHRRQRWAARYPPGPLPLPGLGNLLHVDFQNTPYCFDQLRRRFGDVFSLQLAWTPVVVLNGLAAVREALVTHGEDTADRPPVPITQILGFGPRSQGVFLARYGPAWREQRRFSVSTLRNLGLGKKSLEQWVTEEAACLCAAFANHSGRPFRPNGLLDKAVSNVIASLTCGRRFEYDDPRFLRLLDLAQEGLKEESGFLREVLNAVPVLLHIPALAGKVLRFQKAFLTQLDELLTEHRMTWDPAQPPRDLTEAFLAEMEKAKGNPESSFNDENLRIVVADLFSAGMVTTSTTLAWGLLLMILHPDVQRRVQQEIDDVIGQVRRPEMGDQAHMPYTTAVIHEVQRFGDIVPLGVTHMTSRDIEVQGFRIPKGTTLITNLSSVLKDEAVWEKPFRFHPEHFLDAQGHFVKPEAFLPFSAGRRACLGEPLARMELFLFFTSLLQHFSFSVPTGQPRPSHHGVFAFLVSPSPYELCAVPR
# Tyrosine-protein kinase Yes (Homo sapiens), sequence (P07947 whole entry, looked up): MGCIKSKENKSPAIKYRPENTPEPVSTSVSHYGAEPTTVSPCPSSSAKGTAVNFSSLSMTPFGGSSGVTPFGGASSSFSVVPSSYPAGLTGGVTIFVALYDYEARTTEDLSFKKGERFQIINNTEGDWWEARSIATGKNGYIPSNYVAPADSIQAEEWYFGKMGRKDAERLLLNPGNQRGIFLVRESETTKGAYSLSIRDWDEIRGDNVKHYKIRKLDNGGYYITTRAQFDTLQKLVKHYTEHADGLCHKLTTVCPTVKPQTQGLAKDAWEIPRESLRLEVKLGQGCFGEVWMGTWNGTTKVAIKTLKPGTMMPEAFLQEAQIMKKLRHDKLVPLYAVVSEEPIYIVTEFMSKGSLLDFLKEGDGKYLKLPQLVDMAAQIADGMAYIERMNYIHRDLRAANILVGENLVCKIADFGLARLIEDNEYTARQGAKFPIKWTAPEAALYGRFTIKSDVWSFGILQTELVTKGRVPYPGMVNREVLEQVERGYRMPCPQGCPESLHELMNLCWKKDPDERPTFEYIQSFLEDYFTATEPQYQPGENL
# Peroxisome proliferator-activated receptor alpha (Homo sapiens), sequence (Q07869 whole entry, looked up): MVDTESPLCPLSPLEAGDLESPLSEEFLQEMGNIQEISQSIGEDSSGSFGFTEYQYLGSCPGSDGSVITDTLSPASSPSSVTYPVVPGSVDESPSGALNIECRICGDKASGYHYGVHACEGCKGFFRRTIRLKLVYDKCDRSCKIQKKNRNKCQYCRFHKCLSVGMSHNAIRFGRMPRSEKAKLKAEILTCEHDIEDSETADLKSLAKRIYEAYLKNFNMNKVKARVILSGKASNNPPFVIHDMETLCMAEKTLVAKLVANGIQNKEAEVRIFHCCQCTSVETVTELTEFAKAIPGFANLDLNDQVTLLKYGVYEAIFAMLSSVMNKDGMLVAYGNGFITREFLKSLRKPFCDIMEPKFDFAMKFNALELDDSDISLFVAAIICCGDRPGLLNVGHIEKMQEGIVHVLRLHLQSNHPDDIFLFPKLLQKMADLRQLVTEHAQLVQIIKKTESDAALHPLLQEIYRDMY
# Bifunctional 3'-5' exonuclease/ATP-dependent helicase WRN (Homo sapiens), sequence (Q14191 whole entry, looked up): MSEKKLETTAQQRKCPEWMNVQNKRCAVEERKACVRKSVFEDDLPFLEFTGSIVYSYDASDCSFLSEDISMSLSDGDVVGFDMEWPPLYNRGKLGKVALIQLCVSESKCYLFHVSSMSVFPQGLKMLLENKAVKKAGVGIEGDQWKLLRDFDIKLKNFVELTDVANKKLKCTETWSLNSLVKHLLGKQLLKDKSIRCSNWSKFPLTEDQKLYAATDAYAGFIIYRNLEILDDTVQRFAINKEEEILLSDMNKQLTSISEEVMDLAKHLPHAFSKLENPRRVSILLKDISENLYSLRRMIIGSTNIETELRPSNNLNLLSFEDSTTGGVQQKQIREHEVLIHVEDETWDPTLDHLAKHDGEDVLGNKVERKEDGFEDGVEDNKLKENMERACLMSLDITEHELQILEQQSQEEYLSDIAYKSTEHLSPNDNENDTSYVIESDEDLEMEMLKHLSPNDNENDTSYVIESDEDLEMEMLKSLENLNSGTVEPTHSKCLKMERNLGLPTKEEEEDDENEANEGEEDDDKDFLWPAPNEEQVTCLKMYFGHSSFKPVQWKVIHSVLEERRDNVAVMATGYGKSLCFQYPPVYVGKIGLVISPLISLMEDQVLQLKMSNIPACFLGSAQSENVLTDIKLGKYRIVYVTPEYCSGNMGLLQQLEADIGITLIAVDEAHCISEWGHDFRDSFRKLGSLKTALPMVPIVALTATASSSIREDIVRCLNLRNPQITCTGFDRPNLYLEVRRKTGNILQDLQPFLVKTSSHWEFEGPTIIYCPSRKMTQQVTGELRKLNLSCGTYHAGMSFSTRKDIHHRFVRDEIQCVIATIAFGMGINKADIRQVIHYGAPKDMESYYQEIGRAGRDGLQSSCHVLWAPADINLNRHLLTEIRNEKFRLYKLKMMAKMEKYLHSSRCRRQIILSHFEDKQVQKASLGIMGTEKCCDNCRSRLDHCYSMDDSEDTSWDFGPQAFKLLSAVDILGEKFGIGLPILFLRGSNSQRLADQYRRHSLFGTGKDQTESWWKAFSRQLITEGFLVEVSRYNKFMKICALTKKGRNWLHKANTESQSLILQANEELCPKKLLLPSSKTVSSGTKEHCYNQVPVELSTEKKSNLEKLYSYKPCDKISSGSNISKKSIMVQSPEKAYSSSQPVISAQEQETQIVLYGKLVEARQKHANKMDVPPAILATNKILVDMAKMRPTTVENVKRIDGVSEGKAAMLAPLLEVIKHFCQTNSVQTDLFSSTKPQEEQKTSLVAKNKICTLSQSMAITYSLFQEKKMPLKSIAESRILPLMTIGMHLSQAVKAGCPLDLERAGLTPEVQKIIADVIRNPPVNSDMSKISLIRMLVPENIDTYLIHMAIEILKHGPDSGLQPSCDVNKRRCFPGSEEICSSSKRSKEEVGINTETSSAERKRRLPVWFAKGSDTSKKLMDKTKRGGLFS
compound,measurement,setting,value
CNC(=O)Oc1cc(C)c(C=Cc2cncc(C(=O)NC)c2)c(C)c1,Potency,[1],654 nM (active)
same,outcome,[2],inactive
[Cl][Sn]([c]1ccccc1)([c]1ccccc1)[c]1ccccc1,Potency,[3],486 nM (active)
same,activation,[4],-11.4%
same,max response,[5],-6.19%
same,Potency,[6],891 nM (active)
same,Potency,[7],2820 nM (active)
same,Potency,[8],7940 nM (active)
same,outcome,[9],inactive
CCC(C(=O)O)C1OC(C(C)C(O)C(C)C(=O)C(CC)C2OC3(C=CC(O)C4(CCC(C)(C5CCC(O)(CC)C(C)O5)O4)O3)C(C)CC2C)C(C)CC1C (centres undefined),Potency,[10],60.5 nM (active)
O=C(O)CN(CCN(CC(=O)O)CC(=O)O)CC(=O)O,Potency,[3],inactive
same,max response,[10],12.5%
Cc1c2ccccc2c(C)c2c1ccc1ccccc12,Potency,[11],inactive
same,Potency,[4],25100 nM (active)
CC[C@@]1([C@@H]2O[C@@H]([C@H]3O[C@@](O)(CO)[C@H](C)C[C@@H]3C)C[C@@H]2C)CC[C@H]([C@]2(C)CC[C@]3(C[C@H](O)[C@@H](C)[C@@H]([C@@H](C)[C@@H](OC)[C@H](C)C(=O)O)O3)O2)O1 (stereo in doubt),Potency,[10],891 nM (active) and 166 nM (active)
C[C@@]12C=CC(=O)C=C1CC[C@@H]1C2=CC[C@]2(C)[C@@H]1CC[C@H]2C(=O)CN1CCN(c2cc(N3CCCC3)nc(N3CCCC3)n2)CC1,Potency,[12],inactive
same,Potency,[13],3160 nM (active)
same,Potency,[11],inactive
same,outcome,[14],inactive
same,outcome,[15],inactive
CN(C)C(=O)CCSC(SCCC(=O)O)c1cccc(/C=C/c2ccc3ccc(Cl)cc3n2)c1 (centres undefined),max response,[10],41.4%
COc1c(-c2ccccc2)oc2c(ccc3occc32)c1=O,Potency,[16],1000 nM (active)
same,Potency,[13],3160 nM (active)
same,Potency,[11],inactive
same,Potency,[17],10000 nM (active)
same,Potency,[18],3980 nM (active)
O=C(O)COc1ccccc1/C=C1\C(=O)NC(=O)N(CCC2=CCCCC2)C1=O,outcome,[19],inactive
same,outcome,[20],inactive
same,outcome,[21],inactive
